Values joined by “and” are separate entries in the source; they are usually repeats but may differ in a detail not shown here. Identical values can stand only once. Active and inactive are the calls of the source. The rule behind the calls is not given here.
These compounds were tested against Dual specificity protein kinase CLK1 (Homo sapiens) (UniProt P49759) (assay: CLK1 binders by thermal stabilization, biophysical, recombinant human kinase, DSF (AID 382)). Conditions: at 10 µM, protein 2 µM, buffer 10 mM HEPES, NaCl 150 mM, hits give high values.
Chain of Dual specificity protein kinase CLK1 (Homo sapiens) (P49759 whole entry, looked up): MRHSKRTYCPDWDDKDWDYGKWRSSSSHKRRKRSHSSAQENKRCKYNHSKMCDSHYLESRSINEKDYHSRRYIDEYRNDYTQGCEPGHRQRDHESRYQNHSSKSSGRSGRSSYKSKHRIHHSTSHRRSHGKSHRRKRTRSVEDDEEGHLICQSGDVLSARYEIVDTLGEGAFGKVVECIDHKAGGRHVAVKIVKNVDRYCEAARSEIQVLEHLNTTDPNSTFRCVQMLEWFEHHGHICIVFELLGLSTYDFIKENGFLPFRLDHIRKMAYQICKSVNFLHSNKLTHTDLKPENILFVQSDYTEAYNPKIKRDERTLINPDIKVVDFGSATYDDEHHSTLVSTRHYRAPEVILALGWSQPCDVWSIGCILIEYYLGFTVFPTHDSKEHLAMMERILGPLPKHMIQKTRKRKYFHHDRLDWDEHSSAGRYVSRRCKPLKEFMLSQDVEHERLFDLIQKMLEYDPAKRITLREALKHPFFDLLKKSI

Tm shift, active:
CN(C)CCCn1cc(C2=C(c3c[nH]c4ccccc34)C(=O)NC2=O)c2ccccc21 6.98 Celsius
O=c1c(O)c(-c2ccc(O)c(O)c2)oc2cc(O)ccc12 7.11 Celsius
Brc1c(Br)c(Br)c2n[nH]nc2c1Br 3.97 Celsius
COc1cc(/C=C/C(=O)CC(=O)/C=C/c2ccc(O)c(OC)c2)ccc1O 9.16 Celsius
COC(=O)c1cnc2oc3ccc(O)cc3c2c1-c1ccccc1 6.11 Celsius
COc1cc(O)c2c(c1)oc(=O)c1c3cc(O)c(O)cc3oc21 3.2 Celsius
O=c1c(O)c(-c2ccc(O)c(O)c2)oc2cc(O)cc(O)c12 8.34 Celsius and 6.74 Celsius
Cc1cc(O)c2c(c1)C(=O)c1cc(O)cc(O)c1C2=O 3.11 Celsius
CC1N=C2SC=CN2C(=O)C1CCN1CCC(=C(c2ccccc2)c2ccc(F)cc2)CC1 (stereo not drawn) 6.74 Celsius
COc1cc(C2Oc3cc(O)cc(O)c3C(=O)C2=O)ccc1O (stereo not drawn) 6.14 Celsius
O=C1c2ccccc2-c2n[nH]c3cccc1c23 4.9 Celsius
NCCCn1cc(C2=C(c3c[nH]c4ccccc34)C(=O)NC2=O)c2ccccc21 8.48 Celsius
CC(C)n1cnc2c(Nc3cccc(Cl)c3)nc(NCCO)nc21 5.26 Celsius

— PubChem BioAssay AID382 (SGCOxCompounds, 2006)
